Here are results for 2 compounds from ChEMBL document CHEMBL1201862, “PubChem BioAssay data set” (2004).

SMILES strings stand for the structures. Where “and” joins values, the source holds several entries; their conditions need not be identical. Equal entries are not always repeated. The campaign covered roughly 310,000 compounds. About 11,000 (3.5%) were called active. Roughly 4% stayed inconclusive and do not appear here. The calls are words filed in the database; no cut-off is given here. The entries come from a sample that favours actives as a whole.

For this experiment, the target named is T1, 4'-phosphopantetheinyl transferase ffp (Bacillus subtilis) (UniProt Q9F4F7).
T1 sequence (whole entry): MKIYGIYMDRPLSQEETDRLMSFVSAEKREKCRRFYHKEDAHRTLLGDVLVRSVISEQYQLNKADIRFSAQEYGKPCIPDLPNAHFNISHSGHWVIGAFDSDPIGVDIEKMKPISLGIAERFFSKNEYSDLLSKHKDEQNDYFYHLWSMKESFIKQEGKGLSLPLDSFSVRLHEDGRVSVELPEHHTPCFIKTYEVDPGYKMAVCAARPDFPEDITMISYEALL
Kind of experiment: qHTS Assay for Inhibitors of Bacillus subtilis Sfp phosphopantetheinyl transferase (PPTase). The experiment is classed as functional. In general terms: qHTS replaces the single test concentration by a dilution series.
Turning to `N[C@H](CCC(=O)O)C(=O)O`, the Potency was 44.7 µM (active) and 56.2 µM (active).

Consider `N[C@@H](CCC(=O)O)C(=O)O`, for which the Potency was 50.1 µM (active).
